Bioassay records: PubChem BioAssay, several laboratories
Rtt109 HAT inh: C. albicans Rtt109 histone acetyltransferase inhibition; purified Rtt109/Vps75, ThioGlo CoA-SH fluorescence, 4 h; 330,000 tested, 0.16% active; AID 540336; inhibition, % at 34.9 µM; Q5AAJ8;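 active = inhibition of at least 50% in every replicate; inconclusive = best replicate reaches 50% inhibition but some replicates fall short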
Target sequence (Q5AAJ8 whole entry, looked up): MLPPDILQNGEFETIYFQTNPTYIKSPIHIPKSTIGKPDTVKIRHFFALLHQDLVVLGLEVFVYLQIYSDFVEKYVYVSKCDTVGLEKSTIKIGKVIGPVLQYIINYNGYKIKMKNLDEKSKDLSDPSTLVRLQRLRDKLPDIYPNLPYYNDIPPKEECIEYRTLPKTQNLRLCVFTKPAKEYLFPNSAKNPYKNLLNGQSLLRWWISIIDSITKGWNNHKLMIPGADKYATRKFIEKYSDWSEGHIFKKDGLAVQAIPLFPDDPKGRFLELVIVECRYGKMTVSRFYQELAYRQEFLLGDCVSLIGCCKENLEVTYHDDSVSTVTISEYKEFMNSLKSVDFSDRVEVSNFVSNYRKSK
DYRK1A inh: Dyrk1A (rat) kinase inhibition; Q63470; ADP-Glo luminescence, NFATc1 peptide; inhibition, % at 12.5 µM; 310,000 tested, 0.43% active; AID 504441; in the data active = inhibition above about 50%
SMARCA2 activ: increases SMARCA2 function in MMTV reporter cells. MG213 cells, MMTV-luciferase reporter, dexamethasone, overnight. activation, % at 9.1 µM. 370,000 tested, 1% active; in the data active = activation above about 7.8%
esBAF inh: inhibitors of esBAF chromatin remodeling in mouse ES cells. Bmi1-luciferase knock-in reporter, 24 h; 100% = twice the neutral-well signal. reporter increase, % at 12.5 µM. 350,000 tested, 2% active; in the data active = activation above about 40%; inconclusive = no clear call, values can overlap the other calls;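 note: a rise in the Bmi1 reporter signal indicates esBAF inhibition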
CDK5 inh: inhibitors of human CDK5/p35 kinase. Q00535+Q15078. Recombinant CDK5/p35, ADP-Glo luminescence, 60 min. inhibition, % at 10 µM. 330,000 tested, 0.01% active;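 active = highest replicate inhibition of at least 50% and at least 75% of replicates reaching 50%; inconclusive = only one of the two criteria met; inactive = both criteria failed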
dFosB act: enhances mouse delta FosB homodimer DNA binding | AID 493131 | purified delta FosB, TAMRA-CDK5 oligo fluorescence polarization; percent of positive-control signal above neutral wells | 340,000 tested, 0.99% active | activation, % at 25 µM | P13346;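 active = mean activation above about 17%, with every replicate also reaching it, limit read from the data, passing the limit was not always enough; inconclusive = only one of the two conditions met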
Target sequence (P13346 whole entry, looked up): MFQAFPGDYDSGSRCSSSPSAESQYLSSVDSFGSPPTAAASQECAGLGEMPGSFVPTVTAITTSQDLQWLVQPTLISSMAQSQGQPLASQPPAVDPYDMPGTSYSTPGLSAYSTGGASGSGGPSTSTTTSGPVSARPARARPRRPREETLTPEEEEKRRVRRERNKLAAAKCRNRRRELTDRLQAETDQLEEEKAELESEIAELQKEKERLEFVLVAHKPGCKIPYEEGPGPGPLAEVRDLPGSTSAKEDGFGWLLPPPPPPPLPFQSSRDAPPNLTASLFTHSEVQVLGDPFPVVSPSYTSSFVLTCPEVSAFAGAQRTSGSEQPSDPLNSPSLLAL
Numbers stand for hits; i = inactive; ? = inconclusive; nt = no result given; ! = not active in a repeat. Compounds with a hit are over-represented: about 3.2% of the library has one in this group of screens.

SMILES	Rtt109 HAT inh	DYRK1A inh	SMARCA2 activ	esBAF inh	CDK5 inh	dFosB act
N=c1c2c(-c3ccccc3)c(-c3ccccc3)n(CCc3ccccc3)c2ncn1CCO	nt	nt	i	nt	nt	nt
C[C@H](O)C#Cc1cnc2c(c1)C(=O)N([C@H](C)CO)C[C@@H](C)[C@H](CN(C)C(=O)c1ccccc1F)O2	nt	nt	nt	i	nt	nt
Cn1c(-c2ccccc2)c(/C=N/NC(=O)c2ccc(O)cc2)c2ccccc21	i	i	i	63	i	i
Cc1ccc(NC(=S)NC(=O)c2ccccc2)cc1NC(=S)NC(=O)c1ccccc1	i	i	i	i	i	i
Cc1[nH]n(-c2ccccc2)c(=O)c1C=Nc1ccc(S(=O)(=O)N=C(N)N)cc1	i	i	i	i	i	26.4
O=C(C[C@@H]1C[C@H]2c3cc(NC(=O)C4CCC4)ccc3O[C@H]2[C@@H](CO)O1)NCC1CC1	nt	nt	nt	i	nt	nt
CCCCSc1ncc(C(=O)OCC)c(N)n1	i	i	i	i	i	i
COc1cc(Cl)c(C)cc1NC(=O)c1ccc2c(c1)OCO2	i	nt	i	46	i	i
Cc1ccc2nc(-c3ccc(Cl)cc3)c(Cc3ccsc3)n2c1	nt	nt	7.8	nt	nt	nt
Nc1nonc1-n1nnc(C(=O)N/N=C/c2cc(Br)ccc2O)c1CNc1ccccc1	i	i	i	i	i	52
C[C@@H]1CN([C@H](C)CO)C(=O)c2cccc(NS(C)(=O)=O)c2O[C@@H]1CN(C)CC1CC1	nt	nt	nt	i	nt	nt
COc1cccc(NC(=O)c2csc3c2CCCC3)c1	i	i	i	69	i	i
CCCc1cc(C(=O)Nc2ccccc2SC)no1	i	i	i	51	i	i
Cc1cccnc1NC(=O)Nc1ccc(F)cc1	i	i	i	51.2	i	i
NC(=O)c1cccc(-c2noc(-c3ccccc3F)n2)c1	i	i	i	i	i	i
Fc1ccc(C2CC(c3ccco3)=Nc3ccccc3S2)cc1 (stereo unspecified)	56	i	i	nt	i	i
C[C@@H]1CCCCO[C@@H](CN(C)C(=O)c2ccccc2)[C@@H](C)CN([C@@H](C)CO)C(=O)c2cc(NS(=O)(=O)c3ccc(F)cc3)ccc2O1	nt	nt	nt	i	nt	nt
O=c1c2cc(Br)ccc2[nH]c(=S)n1Cc1cccnc1	nt	i	i	i	i	42.9
O=c1sc2ccccc2c(N2CCCC2)c1[N+](=O)[O-]	i	i	i	i	i	i
C[C@H](CO)N1C[C@H](C)[C@H](CN(C)C(=O)[C@H]2CCCN2C)OCc2ccccc2-c2c(n(C)c3ccccc23)C1=O	nt	nt	nt	i	nt	nt
C[C@@H]1CN([C@@H](C)CO)C(=O)c2cc(C#Cc3ccccc3F)cnc2O[C@H]1CN(C)S(=O)(=O)c1ccccc1F	nt	nt	nt	i	nt	nt
COc1ccc(/C=C2/Sc3ccc(C(=O)NCCN4CCCCCC4)cc3NC2=O)cc1	i	i	i	i	i	82
Cc1sc2nc(SCCN(C)C)n(-c3ccccc3)c(=O)c2c1-c1ccc(F)cc1	i	i	i	i	i	22
CCOc1ccc(CCN2C(=S)N([C@@H](CC(C)C)CN3CCC[C@@H]3CN3C(=S)NC[C@@H]3CC(C)C)C[C@@H]2Cc2ccc(O)cc2)cc1	nt	nt	i	i	nt	nt
CCCc1cc(C(=O)Nc2cccnc2)no1	i	i	i	i	i	i
SMILES	Rtt109 HAT inh	DYRK1A inh	SMARCA2 activ	esBAF inh	CDK5 inh	dFosB act
CCN(CC)C(=S)SCC(=O)c1ccccc1	i	i	i	54.9	i	i
O=c1[nH]c(CCl)nc2cc(-c3ccc(F)cc3)sc12	i	i	i	nt	i	i
COc1ccccc1NC(=O)N[C@H]1CC[C@@H](CCn2cc(-c3cccnc3)nn2)O[C@@H]1CO	nt	nt	nt	i	nt	nt
C[C@@H]1CN([C@H](C)CO)C(=O)c2cc(-c3cncnc3)cnc2O[C@@H]1CN(C)C(=O)c1cccc(F)c1	nt	nt	nt	i	nt	nt
CCC(CC)c1nnc(NC(=O)COc2ccc3c(c2)OCO3)s1	i	i	i	i	i	i
C[C@@H]1CN([C@H](C)CO)C(=O)c2cc(NC(=O)c3ccncc3)ccc2O[C@@H]1CN(C)Cc1ccc(Cl)c(Cl)c1	nt	nt	nt	i	nt	nt
COCC(=O)Nc1ccc2c(c1)C(=O)N(C)C[C@H](OC)[C@@H](C)CN(C(=O)CC1CC1)[C@@H](C)CO2	nt	nt	nt	i	nt	nt
CCOC(=O)c1sc(NC(=O)C2CCC2)cc1C	i	i	i	50	i	i
O=C(C[C@H]1C[C@@H]2c3cc(NC(=O)c4cccnc4)ccc3O[C@@H]2[C@@H](CO)O1)NCCN1CCCCC1	nt	nt	nt	i	nt	nt
O=C(c1cc2cc(Br)ccc2o1)N1CCCC1	i	i	i	39	i	i
Cc1noc(C)c1NC(=O)Nc1cccc2c1O[C@@H](CN(C)C(=O)NC1CCCCC1)[C@H](C)CN([C@@H](C)CO)C2=O	nt	nt	nt	i	nt	nt
Cc1cccc(-c2nc(C#N)c(NCc3ccco3)o2)c1	i	i	i	59	i	i
COc1ccc(/C=C/c2ccc3cccc(O)c3n2)cc1Br	nt	i	i	44	i	i
Cn1c(NCc2ccccc2O)nc2ccccc21	i	i	i	53	i	i
c1ccc(C2=NN(c3ccccc3)CC2)cc1	i	i	i	46	i	i
CSc1cccc(NC(=O)c2cccc3cccnc23)c1	i	i	i	48	i	i
Nc1c(C(=O)NC2CCCC2)sc2nc(-c3cccs3)ccc12	i	i	i	nt	i	i
c1ccc(CCc2nc(-c3ccccc3)no2)cc1	i	i	i	46	i	i
O=C(NNC(=S)Nc1ccccc1)c1cccc(Br)c1	nt	i	i	47	i	i
Fc1ccc(-c2ccc3c(n2)CCCN3Cc2ccccn2)cc1	nt	nt	i	nt	nt	nt
COc1cccc(/C=C2\CCC(C3CCCC3)C2=O)c1OC (stereo unspecified)	i	i	i	67	i	i
O=C(c1ccc2ccccc2c1)N1CCN(Cc2ccccc2)CC1	i	i	i	69	i	i
CC(C)(C)N(Cc1ccccc1)C(=O)CN1C(=O)c2ccccc2C1=O	i	i	i	46.2	i	i
O=C(OCc1ccccc1F)c1ccc2c(c1)-c1ccccc1C2=O	i	i	nt	44	i	i
COc1ccc(CN(C)C[C@@H]2Oc3c(NC(=O)Nc4ccccc4)cccc3C(=O)N([C@@H](C)CO)C[C@@H]2C)cc1	nt	nt	nt	i	nt	nt
COCC#Cc1cnc2c(c1)C(=O)N([C@H](C)CO)C[C@H](C)[C@@H](CN(C)C(=O)Cc1cccnc1)O2	nt	nt	nt	i	nt	nt
CCOC(=O)c1sc(NC(C)=O)cc1C	i	i	i	i	i	i
COc1cc(NC(=O)c2c(F)c(F)c(F)c(F)c2F)c(OC)cc1Cl	i	i	i	i	i	i
N#Cc1nc(-c2ccc(F)cc2)oc1NCc1ccco1	i	nt	i	i	i	i
